The values that follow come from PubChem BioAssay (NCI).

Compounds without any hit were thinned out: in the full panel of roughly 79,000, 15% have a hit. A number with no mark means an inactive call. The source made the active and inactive calls. Rule as the data show it: active = growth inhibition above about 70%; inactive = the rest.

A short description of experiment [1]: NCI Yeast Anticancer Drug Screen. Data for the rad50 strain (AID 155).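 Also: 0% = growth of vehicle-only cultures of the same strain.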 Conditions: S. cerevisiae rad50 strain growth inhibition; at 50.0 µM; hits give high values. The essentials:
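Growth of the mutant yeast was measured after compound exposure and referenced to vehicle-treated cultures.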

Experiment [2] is described as follows: NCI Yeast Anticancer Drug Screen. Data for the mec2-1 strain (AID 157). Conditions: S. cerevisiae mec2-1 strain, at 50.0 µM, hits give high values. The essentials:
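Growth inhibition is read against vehicle-treated controls after compound exposure of the mec2-1 yeast strain, which is defective in DNA damage repair or cell cycle control.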

Experiment [3] in a line: NCI Yeast Anticancer Drug Screen. Data for the sgs1 mgt1 strain (AID 161).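 Also: 0% = growth of cultures given vehicle only.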 Conditions: S. cerevisiae sgs1 mgt1 strain, at 50.0 µM, hits give high values. The essentials:
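Yeast cells carrying a defined DNA-repair defect were exposed to test compounds. Growth inhibition was measured relative to vehicle-treated controls.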

A short description of experiment [4]: NCI Yeast Anticancer Drug Screen. Data for the cln2 rad14 strain (AID 165).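 Also: 0% = growth equal to vehicle treated cultures.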 Conditions: S. cerevisiae cln2 rad14 strain, at 50.0 µM, hits give high values. An outline of the steps: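 Growth inhibition, relative to vehicle-treated controls, is the read-out. The test organism is a yeast strain with defined genetic alterations, cln2 rad14.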
Experiment [5] is described as follows: NCI Yeast Anticancer Drug Screen. Data for the bub3 strain (AID 167). To be noted: S. cerevisiae bub3 mutant strain, at 50.0 µM, hits give high values. An outline of the steps: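 Whole-cell yeast assay. The mutant strain was incubated with compounds, and growth inhibition was determined by comparison with vehicle-treated cells.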
Experiment [6] is described as follows: NCI Yeast Anticancer Drug Screen. Data for the mlh1 rad18 strain (AID 175). To be noted: S. cerevisiae mlh1 rad18 strain growth inhibition; at 50.0 µM; hits give high values. An outline of the steps:
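Cells of a genetically altered yeast strain, deficient in DNA damage repair, were treated with compound. Their growth was then compared with that of vehicle-treated cultures to give inhibition.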

Turning to `COC1OOC(OC)c2ccccc2-c2ccccc21` (stereo not given), the growth inhibition in experiment [1] is -15.3%; in experiment [2], -9.7%; in experiment [3], 4.1%; in experiment [4], -14.1%; in experiment [5], 15.5%; in experiment [6], 4.15%.
For `COC(=O)C1C(C)N1P(=O)(OC)OC` (stereo not given), the growth inhibition is 7.3% in experiment [1]; 3.65% in experiment [2]; -7.55% in experiment [3]; -44% in experiment [4]; -4.3% in experiment [5]; 6.6% in experiment [6].
Regarding `CC(=O)O[C@H]1CC[C@@]2(C)[C@H](CC[C@@H]3[C@@H]2CC[C@]2(C)[C@@H](c4ccc(=O)oc4)C[C@H]4O[C@]342)C1`, the growth inhibition in experiment [1] was 53%; in experiment [2], 7.05%; in experiment [3], 29.5%; in experiment [4], 13.9%; in experiment [5] it was 8.45%; in experiment [6], 17.4%.
Turning to `CC1(C)OP(=O)(c2ccccc2)C=C1Br` (stereo not given), the growth inhibition is -39.9% in experiment [1]; -9.4% in experiment [2]; -23.4% in experiment [3]; -11.8% in experiment [4]; -2.75% in experiment [5]; -3.7% in experiment [6].
`C[N+](C)(Cc1ccccc1[N+](=O)[O-])c1ccc(N(CCCl)CCCl)cc1`: the growth inhibition was -7.8% in experiment [1]; -8.15% in experiment [2]; -4.2% in experiment [3]; -16.7% in experiment [4]; -22.3% in experiment [5]; 12.6% in experiment [6].
For the compound `C[C@]12CCC(=O)C[C@@H]1CC[C@@H]1[C@@H]2CC[C@]2(C)[C@@H]3OCCC[C@H]3C[C@@H]12`, the growth inhibition is 22.4% in experiment [1]; -0.5% in experiment [2]; 46.5% in experiment [3]; 14.7% in experiment [4]; 19.1% in experiment [5]; 39.2% in experiment [6].
As for `COP(=O)(Oc1ccccc1)Oc1ccccc1`, the growth inhibition in experiment [1] is 17.6%; in experiment [2], -17.5%; in experiment [3], 23.9%; in experiment [4], 13.1%; in experiment [5], 25.9%; in experiment [6] it was 18.5%.
As to `Clc1cccc(Cl)c1C(Cl)Cl`, the growth inhibition in experiment [1] is -7.45%; in experiment [2], -17.2%; in experiment [3], -3.15%; in experiment [4], -4.4%; in experiment [5] it was -6.65%; in experiment [6], -11.2%.
With `[CH-]=C([CH2-])C.[Ni][Br].c1ccc([PH+](c2ccccc2)c2ccccc2)cc1`, the growth inhibition in experiment [1] is 35.5%; in experiment [2], 2.9%; in experiment [3], 26.6%; in experiment [4] it was -8.85%; in experiment [5], -4.6%; in experiment [6] it was -1.75%.
For the compound `C[C@]12CC[C@H]3[C@@H](CC[C@H]4N(CCCl)CCC[C@]34C)[C@@H]1CC[C@@H]2O`, the growth inhibition was 15.9% in experiment [1]; 15.9% in experiment [2]; 46.5% in experiment [3]; 14.8% in experiment [4]; 69.2% in experiment [5]; 76.3% (active) in experiment [6].
Take `CC(C)c1cccc(C(C)C)c1NC(=O)/C(CC(=O)CC(c1ccccc1)c1c(O)c2ccccc2oc1=O)=N/O` (stereo not given): the growth inhibition is -45.5% in experiment [1]; 4.85% in experiment [2]; 19.1% in experiment [3]; -32.1% in experiment [4]; -15.8% in experiment [5]; 18.3% in experiment [6].
Turning to `C[C@]12CC[C@H]3[C@@H](CC=C4C=C(P(=O)(O)O)CC[C@@]43C)[C@@H]1CC[C@@H]2O`, the growth inhibition in experiment [1] was -8.1%; in experiment [2], 5.2%; in experiment [3], -8.55%; in experiment [4] it was -56.3%; in experiment [5], -12.9%; in experiment [6], -10.1%.
For `c1ccc(OP(Oc2ccccc2)(c2ccccc2)(c2ccccc2)c2ccccc2)cc1`, the growth inhibition in experiment [1] is 6.05%; in experiment [2], 6.6%; in experiment [3], 13.4%; in experiment [4], -16.4%; in experiment [5], -5.1%; in experiment [6], -42.6%.
Consider `O=[Se](=O)(O)O`, for which the growth inhibition in experiment [1] is -45%; in experiment [2], -20.2%; in experiment [3], -8.4%; in experiment [4] it was -74.7%; in experiment [5], -12.6%; in experiment [6], -14.5%.
Consider `CCCCCCCCCCCCCCCC(=O)[O][Hg][c]1ccccc1`, for which the growth inhibition was 97.6% (active) in experiment [1]; 96.7% (active) in experiment [2]; 99% (active) in experiment [3]; 98.1% (active) in experiment [4]; 99.2% (active) in experiment [5]; 98.8% (active) in experiment [6].
For the compound `CC(=O)Oc1ccc(CCN(C)C2CC3CCC2(C)C3(C)C)cc1OC(C)=O` (stereo not given), the growth inhibition in experiment [1] is 51.4%; in experiment [2], 21.4%; in experiment [3], 46.2%; in experiment [4] it was -11.2%; in experiment [5], 6.1%; in experiment [6] it was 41%.
As to `C=CCNC(=S)/N=C/c1c(O)[nH]c(=O)[nH]c1=O`, the growth inhibition in experiment [1] was -64.8%; in experiment [2], -50.4%; in experiment [3], -44.9%; in experiment [4] it was -47%; in experiment [5] it was -15.8%; in experiment [6], -44.1%.
As to `NC(=O)C(N)C(F)c1ccccc1` (stereo not given), the growth inhibition in experiment [1] is -11.4%; in experiment [2] it was 2.85%; in experiment [3], -16.4%; in experiment [4], -13.6%; in experiment [5], -11.7%; in experiment [6], 16.8%.
For the compound `[Cl][Co][Br].[NH-]CC[NH-].[NH-]CC[NH-]`, the growth inhibition in experiment [1] was -12.7%; in experiment [2], 3.95%; in experiment [3] it was 13.9%; in experiment [4] it was -42.1%; in experiment [5], 36.4%; in experiment [6], 21.2%.
For `CCCCCCCCCCC[CH2][Hg][Cl]`, the growth inhibition in experiment [1] was 8.6%; in experiment [2], 3.15%; in experiment [3] it was 12.4%; in experiment [4], -18.6%; in experiment [5], -3.45%; in experiment [6], -3.1%.
